Giardia killer – Small Molecules that selectively kill Giardia lamblia: qHTS | Giardia lamblia trophozoite viability | activity change, % at 7.66 µM, hits read low | hit rate 0.15% among 340,000; in the data active means activity change below about -80%; inconclusive means between about -30% and that limit;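 further: parasites exposed to compound for two days anaerobically before the ATP read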
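Media and compound were dispensed first, then trophozoites at 100 cells/well; plates sat 48 hrs at 37 deg C without oxygen before ATP luminescence reagent was added and read after 15-30 min at room temperature.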
ELG1 DNA repair – qHTS screen for small molecules that inhibit ELG1-dependent DNA repair in human embryonic kidney (HEK293T) cells expressing luciferase-tagged ELG1 | HEK293T ELG1-luciferase reporter, luminescence, 16 h; DNA damage induced by 5-fluorouridine | hit rate 2.3% among 330,000 | Potency, µM (top dose mostly 46.1 µM), for the others: at the top dose activity change, negative = inhibition, usual class: inhibitors; further: potency means the concentration at half of the fitted maximal effect; nearly all actives have a fitted effect of over 55% in size
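Cells (2,000 per well) received 5-fluorouridine plus test compound or DMSO and were incubated 16 hr at 37 °C, 5% CO2. Luciferase activity was read by luminescence 30 min after ONE-Glo addition; signal suppression marked inhibition of damage-induced ELG1 function.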
DT40 TDP1 no CPT – qHTS for Inhibitors of human tyrosyl-DNA phosphodiesterase 1 (TDP1): qHTS in cells in absence of CPT | DT40 Tdp1-/- hTDP1 cells, no CPT, ATP luminescence, 48 h | Potency, µM (doses to about 46.2 µM), without a hit: at the highest dose activity change, negative = growth inhibition, usual class: inhibitors | hit rate 15% among 420,000 | AID 686978, 2013; further: potency means the concentration at half of the fitted maximal effect; nearly all actives have a fitted effect of over 55% in size
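Cells were dispensed at 400 per well, compounds added by pin tool, plates incubated ≥48 hr at 37 °C, then CellTiter-Glo added for 30 min at room temperature before luminescence reading. Line: DT40 Tdp1-/- complemented with hTDP1; camptothecin omitted.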
IL-1B inflam inh – qHTS for Inhibitors of Inflammasome Signaling: IL-1-beta AlphaLISA Primary Screen; THP-1 LPS/ATP IL-1B secretion, AlphaLISA, 16 h; stronger effect = lower value; activity change, % at 57.5 µM; hit rate 4.7% among 360,000; in the data active means activity change below about -50%; inconclusive means mostly about -30% to -49%
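THP-1 cells pretreated 1 hr with compounds (up to 57.5 uM final), then stimulated with LPS (250 ng/mL final) plus ATP (1.25 mM final); secreted IL-1B measured by AlphaLISA after 16 hr, decreased signal indicating inhibition.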
TDP1 cell CPT – qHTS for Inhibitors of human tyrosyl-DNA phosphodiesterase 1 (TDP1): qHTS in cells in presence of CPT. Potency, µM (top dose mostly 46.2 µM), inactives show at the highest dose activity change, negative = growth inhibition, actives largely listed as inhibitors. chicken DT40 Tdp1-/-;hTDP1 cells + 20 nM CPT, ATP luminescence, 48 h. hit rate 12% among 420,000; further: potency means the concentration at half of the fitted maximal effect; nearly all actives have a fitted effect of over 55% in size
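Cell growth measured by CellTiter-Glo luminescence after a minimum 48 h, 37 C compound exposure with 20 nM CPT in Tdp1-knockout DT40 cells stably expressing hTDP1, seeded 400/well; qHTS titration format.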
TDP1 inh – qHTS Assay for Inhibitors of Tyrosyl-DNA Phosphodiesterase (TDP1). recombinant TDP1, AlphaScreen DNA substrate cleavage. Potency, µM (titrated, usually from 130 µM), inactives show at the top dose activity change, negative = inhibition, most hits filed as inhibitors. hit rate 0.28% among 350,000. AID 485290, 2010; further: potency means the concentration at half of the fitted maximal effect; nearly all actives have a fitted effect of over 40% in size
Target sequence (Q9NUW8 whole entry, looked up): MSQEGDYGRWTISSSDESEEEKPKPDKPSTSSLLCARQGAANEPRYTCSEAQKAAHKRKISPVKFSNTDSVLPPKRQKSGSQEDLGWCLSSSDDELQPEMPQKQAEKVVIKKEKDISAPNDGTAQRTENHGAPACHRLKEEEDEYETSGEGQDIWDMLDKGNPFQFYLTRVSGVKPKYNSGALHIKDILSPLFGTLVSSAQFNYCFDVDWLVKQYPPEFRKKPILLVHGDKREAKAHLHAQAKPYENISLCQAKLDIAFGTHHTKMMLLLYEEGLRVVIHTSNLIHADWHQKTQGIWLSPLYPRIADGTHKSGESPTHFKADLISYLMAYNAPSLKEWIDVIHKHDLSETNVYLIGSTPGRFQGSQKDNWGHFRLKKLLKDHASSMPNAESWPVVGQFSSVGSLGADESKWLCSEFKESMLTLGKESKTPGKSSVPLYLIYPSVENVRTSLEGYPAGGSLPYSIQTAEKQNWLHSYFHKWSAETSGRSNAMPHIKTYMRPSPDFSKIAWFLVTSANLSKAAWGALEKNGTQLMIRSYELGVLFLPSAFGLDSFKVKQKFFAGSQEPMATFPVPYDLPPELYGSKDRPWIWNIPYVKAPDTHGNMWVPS
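Recombinant human Tdp1 (E. coli-expressed, 1 nM final) preincubated with compounds 15 min at room temperature, then 5'-biotin/3'-phosphotyrosine-FITC DNA substrate (15 nM final) added for 5 min. AlphaScreen beads (10 ug/ml final) added 10 min; cleavage lowers signal.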
* = called active by the depositor; i = inactive; u = inconclusive; x = no result given; [ ] = another dose, or the depositor's remark. An excerpt weighted towards active compounds, which were near 19% of everything screened. Unless noted, the call rests on the fitted dose curve; in most records, active means well fitted curve in the direction sought with a large enough effect; inconclusive means small, poorly fitted or top-dose-only effect, or another doubt; inactive means no such curve, though single readings can be large; an effect the other way counts as inactive or inconclusive. On the % scale 0 is the no-effect control and ±100 the full control effect.

SMILES	Giardia killer	ELG1 DNA repair	DT40 TDP1 no CPT	IL-1B inflam inh	TDP1 cell CPT	TDP1 inh
COc1ccccc1NC(=O)NC1CCCCCCC1	9.2	u	-4.1%	u	3.4%	1.9%
CCOC(=O)C1(C)C=C(Nc2cccc(C(=O)O)c2)C(=O)N1c1cccc(C(=O)O)c1 (configuration not stated)	x	x	5.3%	x	5.4%	x
CC1CN(C(=O)CCC(=O)NCc2ccccc2)c2ccccc2S1 (configuration not stated)	-2.4	17.8%	-5.9%	-6.0	-6.8%	x
Cc1ccc(C=NNc2ccc([N+](=O)[O-])cn2)cc1	-1.9	x	-28.3%	-9.6	u	x
CCC[C@@H](CNC)NC[C@H](Cc1ccccc1)NCCCCc1ccccc1	38.6	-19.1%	11.6µM*	-70.2*	9.2µM*	x
COC(=O)[C@@]12C[C@@H](CC(=O)NCc3ccc(OC)c(OC)c3)C(=O)N(Cc3ccccc3)C1=CCC(C)(C)C2	x	x	u	-17.6	18.4µM*	x
COc1cccc(NS(=O)(=O)c2ccc3c(c2)N(C(C)=O)CCO3)c1	-8.6	-9.8%	-24.4%	30.7	u	2.9%
CCC(Sc1nc2nccnc2c(=O)n1Cc1ccccc1Cl)C(=O)NC1CCCCC1 (configuration not stated)	x	x	u	x	u	-7.8%
CC1CN(S(=O)(=O)c2ccc(NC(=O)c3cc(-c4ccccc4O)n[nH]3)cc2)CC(C)O1 (configuration not stated)	13.4	20µM*	u	-50.9*	20.6µM*	6.2%
O=C(NCc1cccc(F)c1)C1CCC(=O)N(C2CC2)C1 (configuration not stated)	-24.8	-0.3%	10.9%	2.7	1.8%	2.1%
COc1ccc(Cn2c(CCC(=O)Nc3cc(OC)c(OC)c(OC)c3)nc3cccnc32)cc1	x	x	u	x	16.4µM*	6.4%
CCCCn1c(N)c(N(CC(C)C)C(=O)c2cc(C)oc2C)c(=O)[nH]c1=O	1.1	0.0%	-13.0%	i	-11.7%	3.7%
Cn1cc(C[C@H](NC(=O)OC(C)(C)C)C(=O)N[C@@H](CO)Cc2ccccc2)c2ccccc21	6.7	x	u	-6.5	18.4µM*	x
CCOCCn1ccc2c(OCC(=O)Nc3cccc([N+](=O)[O-])c3)cccc2c1=O	x	x	u	x	-14.9%	-2.6%
Cc1ccc(CN2CCN(Cc3c[nH]c4ccccc34)CC2CCO)o1 (configuration not stated)	35.3	-0.9%	u	-0.1	7.31µM*	6.0%
CCCCOc1ccc(C(O)C(CN2CCOCC2)c2ccccc2)cc1 (configuration not stated)	18.0	0.0%	-15.2%	11.0	-22.0%	2.8%
CCOC(=O)c1c(NC(=O)CSc2c[nH]c3ccccc23)sc2c1CCC2	-12.2	17.9%	13µM*	-21.7	u	7.9%
COc1ccc(CNC(=O)COc2cc(O)c3c(c2)OC(C)(C)CC3=O)cc1	-13.9	-5.7%	0.82µM*	-7.1	32.6µM*	x
COC(=O)c1ccc(Nc2nnc(-c3ccc(C)c(S(=O)(=O)N4CCN(C)CC4)c3)c3ccccc23)cc1	x	x	23.1µM*	x	u	x
O=C(CSc1nnc(SCc2cccc3ccccc23)s1)N/N=C/c1c[nH]c2ccccc12	-6.3	u	16.4µM*	30.6	u	3.2%
COc1ccccc1C1C=C(c2ccc(C)cc2)Nc2nnnn21 (configuration not stated)	-11.6	u	20.6µM*	u	18.4µM*	6.2%
NC(=S)N/N=C1\CCSc2ccc(Cl)cc21	30.9	u	18.4µM*	-1.6	20.6µM*	x
Cc1ccc(N(CC(=O)NCc2ccc3c(c2)OCO3)S(=O)(=O)c2c(C)noc2C)cc1	u	-4.2%	23.1µM*	-12.0	u	-3.9%
CC1CN(Cc2c(O)ccc3c2oc(=O)c2ccccc23)CC(C)O1 (configuration not stated)	5.6	u	14.6µM*	-13.7	14.6µM*	-14.2%
CC(=NNC(=S)Nc1ccccc1Cl)c1ccccn1	0.7	x	0.146µM*	-102.0*	0.013µM*	x
SMILES	Giardia killer	ELG1 DNA repair	DT40 TDP1 no CPT	IL-1B inflam inh	TDP1 cell CPT	TDP1 inh
Cc1ccc2c(c1)c1nnc(SCC(=O)Nc3ccc(N(C)C)cc3)nc1n2CC(=O)O	17.8	11.4%	4.6%	4.9	0.2%	10.0%
C=CC[C@H]1CC(Cc2ccccc2)=C[C@H](CC=C)N1	3.2	-0.4%	18.4µM*	-75.1*	16.4µM*	4.3%
CC1S/C(=C(\C#N)C(=O)NCc2ccco2)N(Cc2ccco2)C1=O (configuration not stated)	0.9	-4.3%	u	25.9	8.2µM*	2.0%
Cc1ccc(NC(=O)CN2CCc3ccccc3C2)cc1S(=O)(=O)N1CCOCC1	-2.1	u	u	15.4	u	0.0%
Cc1cc(/C=N/n2c(COc3ccccc3)nc3ccccc3c2=O)c(O)c([N+](=O)[O-])c1	-17.6	-24.2%	20.6µM*	40.2	16.4µM*	13.5%
COCCCNC(=O)c1cnn(-c2ccc(F)cc2F)c1C1CCNCC1	x	x	u	x	-4.9%	1.1%
CN1CCN(S(=O)(=O)c2ccc(N(C)Cc3cccc(F)c3)nc2)CC1	1.1	15.0%	-8.7%	-5.8	6.5%	1.1%
COc1ccc(-c2oc3ccc(-c4ccc(OC)nc4)cc3c2-c2ccc(OC)cc2)cc1	25.9	x	14.6µM*	-6.7	u	x
COc1ccc(S(=O)(=O)N2CCC(C(=O)NCC3CC3)CC2)cc1	27.3	6.4%	-3.7%	2.5	-6.4%	x

High-throughput results from PubChem.
